Experimental data from PubChem BioAssay (EPA / NIEHS).
Calls of active or inactive are those of the source. Rule for the calls: active = hit-call score of the fitted dose curve at least 0.9, where 1 is the maximum; inactive = score below 0.9.

Assays:
[1] = ATG_E_Box_CIS: Attagene CIS-FACTORIAL HepG2 Assay for human Enhancer Box (E-box) (AID 2282936); settings: HepG2 E-box cis-reporter transcription, actives raise or lower the signal
How it was run: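 Cells: HepG2 (human liver), transient MRTU transfection. Exposure 24 h. RNA → oligo(dT) RT → PCR → 6-FAM label → HpaI → CE. Activity fitted both directions relative to DMSO.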

[2] = ATG_M_61_CIS: Attagene CIS-FACTORIAL HepG2 Assay for M61 Transcription Factor (Internal Marker) (AID 2282937); settings: HepG2 Attagene CIS-FACTORIAL M61 internal marker reporter; actives raise or lower the signal
How it was run: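 Transfect HepG2 with MRTUs; dose 24 h; isolate RNA; reverse-transcribe with DNase I treatment; PCR-amplify, FAM-label and cut with HpaI for 2 h at 37 C; resolve by CE. Bidirectional fitting against DMSO.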

[3] = ATG_M_19_CIS: Attagene CIS-FACTORIAL HepG2 Assay for M19 Transcription Factor (Internal Marker) (AID 2282939); settings: HepG2 Attagene CIS-FACTORIAL M19 internal marker reporter; actives raise or lower the signal
How it was run: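 In this multiplexed cell assay, transiently transfected HepG2 reporter units report endogenous transcription-factor activity; after 24 hours of treatment, labelled reporter cDNA fragments are quantified by capillary electrophoresis and fitted bidirectionally against DMSO.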

[4] = ATG_ERE_CIS: Attagene CIS-FACTORIAL HepG2 Assay for Estrogen Response Element (ERE) (AID 2282940); settings: HepG2 ERE cis-reporter, Attagene RNA transcript; actives raise or lower the signal
How it was run: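 Measuring endogenous transcription factor output, the assay doses transfected HepG2 cells for 24 hours and quantifies reporter transcripts by fluorescent RT-PCR and capillary electrophoresis, with DMSO as baseline.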

[5] = ATG_Ets_CIS: Attagene CIS-FACTORIAL HepG2 Assay for human Erythroblast Transformation Specific (ETS) (AID 2282941); settings: HepG2 ETS cis-reporter transcription, actives raise or lower the signal
How it was run: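 Steps: transfect HepG2 with multiple reporter units; treat compound 24 h; isolate RNA, DNase-treat, reverse-transcribe; PCR-amplify, label with 6-FAM, digest with HpaI; separate by capillary electrophoresis. Activity fitted both directions versus DMSO.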

[6] = ATG_FoxO_CIS: Attagene CIS-FACTORIAL HepG2 Assay for human Forkhead box O (FoxO) (AID 2282943); settings: HepG2 Attagene cis-reporter, FoxO element, mRNA; actives raise or lower the signal
How it was run: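 Endogenous transcription factor activity read from multiplexed cis-promoter reporter transcripts in transiently transfected HepG2, 24 h after dosing. Reporter RNA measured via RT-PCR plus capillary electrophoresis of FAM-labeled products; gain or loss relative to DMSO.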

[7] = ATG_GATA_CIS: Attagene CIS-FACTORIAL HepG2 Assay for human GATA Binding Protein (AID 2282944); settings: HepG2 GATA cis-element reporter, Attagene multiplex mRNA; actives raise or lower the signal
How it was run: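 Measures endogenous transcription factor-driven reporter mRNA in HepG2 cells transiently carrying cis-regulated constructs. 24 h dosing; RNA via oligo(dT) reverse transcription, PCR, HpaI digestion, capillary electrophoresis; fitted relative to DMSO.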

[8] = ATG_GLI_CIS: Attagene CIS-FACTORIAL HepG2 Assay for human Zinc Finger Protein GLI1 (AID 2282945); settings: HepG2, Attagene cis-factorial reporter mRNA, GLI element; actives raise or lower the signal
How it was run: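 Bidirectional curve fits relative to DMSO, using reporter mRNA levels from RT-PCR plus capillary electrophoresis. Cells were HepG2 transiently carrying cis-regulated reporter constructs, harvested 24 h after dosing.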

[9] = ATG_ISRE_CIS: Attagene CIS-FACTORIAL HepG2 Assay for human Interferon Regulatory Factor 1 (IRF1) binding to an Interferon-Stimulated Response Element (ISRE) (AID 2282948); settings: HepG2 ISRE cis-reporter (Attagene), mRNA transcription readout; actives raise or lower the signal
How it was run: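 Transfected HepG2 (multiple reporter transcription units, cis elements) dosed 24 h. RNA → oligo(dT) RT → PCR → 6-FAM primer extension → HpaI → CE. DMSO = negative control/baseline.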

[10] = ATG_M_32_CIS: Attagene CIS-FACTORIAL HepG2 Assay for M32 Transcription Factor (Internal Marker) (AID 2282949); settings: HepG2 Attagene cis-factorial M32 reporter, mRNA; actives raise or lower the signal;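 note: background control marker of the multiplexed CIS panel rather than a real target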
How it was run: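 Fluorescent capillary electrophoresis peaks of HpaI-digested, FAM-labelled RT-PCR reporter products give the signal. Source: transiently transfected human liver HepG2 cells, 24 h after chemical dosing; bidirectional fitting against DMSO.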

[11] = ATG_M_06_CIS: Attagene CIS-FACTORIAL HepG2 Assay for M06 Transcription Factor (Internal Marker) (AID 2282950); settings: HepG2 Attagene CIS-FACTORIAL M06 internal marker reporter; actives raise or lower the signal
How it was run: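 One of many multiplexed endpoints: HepG2 reporter mRNA after 24 h dosing, detected by RT-PCR and capillary electrophoresis fluorescence; gain or loss of signal analysed against DMSO.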

[12] = molecular target: Hypoxia-inducible factor 1-alpha (Homo sapiens) (UniProt Q16665); experiment: ATG_HIF1a_CIS: Attagene CIS-FACTORIAL HepG2 Assay for human Hypoxia Inducible Factor 1 (HIF1A) (AID 2282951); settings: HepG2 Attagene cis-factorial HIF1a reporter transcription; actives raise or lower the signal
Hypoxia-inducible factor 1-alpha (Homo sapiens), sequence (Q16665 whole entry, looked up): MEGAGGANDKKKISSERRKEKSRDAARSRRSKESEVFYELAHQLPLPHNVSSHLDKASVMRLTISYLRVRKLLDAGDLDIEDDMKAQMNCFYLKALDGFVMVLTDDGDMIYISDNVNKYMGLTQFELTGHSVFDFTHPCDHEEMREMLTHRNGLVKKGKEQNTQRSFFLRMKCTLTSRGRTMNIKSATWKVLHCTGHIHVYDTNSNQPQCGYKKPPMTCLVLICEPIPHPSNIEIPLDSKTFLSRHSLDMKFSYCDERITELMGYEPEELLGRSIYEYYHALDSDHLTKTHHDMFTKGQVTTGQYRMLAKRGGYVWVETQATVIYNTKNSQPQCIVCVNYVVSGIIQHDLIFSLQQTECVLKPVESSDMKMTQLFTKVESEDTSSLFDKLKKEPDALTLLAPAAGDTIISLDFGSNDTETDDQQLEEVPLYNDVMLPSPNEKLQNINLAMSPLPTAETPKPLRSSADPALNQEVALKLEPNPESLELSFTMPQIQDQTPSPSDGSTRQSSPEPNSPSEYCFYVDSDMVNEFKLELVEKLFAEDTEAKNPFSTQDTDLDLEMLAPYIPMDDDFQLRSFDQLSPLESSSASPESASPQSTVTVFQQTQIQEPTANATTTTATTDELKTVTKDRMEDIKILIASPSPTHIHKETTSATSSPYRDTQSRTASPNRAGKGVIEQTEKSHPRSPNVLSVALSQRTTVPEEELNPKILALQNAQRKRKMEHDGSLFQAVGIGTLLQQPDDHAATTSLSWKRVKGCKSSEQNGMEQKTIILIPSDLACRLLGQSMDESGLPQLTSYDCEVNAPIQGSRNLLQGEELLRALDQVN
How it was run: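 After 24 h chemical exposure of reporter-transfected HepG2 cells, reporter cDNA was PCR-amplified, labelled by 6-FAM primer extension (2 min 95 C, 20 s 68 C, 10 min 72 C), HpaI-cut (2 h, 37 C) and analysed by CE.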

[13] = molecular target: Hepatocyte nuclear factor 6 (Homo sapiens) (UniProt Q9UBC0); experiment: ATG_HNF6_CIS: Attagene CIS-FACTORIAL HepG2 Assay for human Hepatocyte Nuclear Factor 6 (HNF6) (AID 2282952); settings: HepG2 Attagene cis-factorial HNF6 reporter transcription; actives raise or lower the signal
Hepatocyte nuclear factor 6 (Homo sapiens), sequence (Q9UBC0 whole entry, looked up): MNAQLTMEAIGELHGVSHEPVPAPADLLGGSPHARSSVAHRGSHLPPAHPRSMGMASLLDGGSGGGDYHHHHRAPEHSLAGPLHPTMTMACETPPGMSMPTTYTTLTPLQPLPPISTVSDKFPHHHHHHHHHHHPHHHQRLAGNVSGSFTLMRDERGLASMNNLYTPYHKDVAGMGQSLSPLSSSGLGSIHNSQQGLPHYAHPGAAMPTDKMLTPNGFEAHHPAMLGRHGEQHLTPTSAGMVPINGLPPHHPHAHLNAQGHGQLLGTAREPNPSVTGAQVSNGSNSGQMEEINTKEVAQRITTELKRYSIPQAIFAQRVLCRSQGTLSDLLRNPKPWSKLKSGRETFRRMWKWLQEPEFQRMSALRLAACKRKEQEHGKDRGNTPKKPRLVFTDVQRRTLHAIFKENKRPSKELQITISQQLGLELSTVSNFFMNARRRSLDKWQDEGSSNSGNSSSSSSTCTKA
How it was run: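 Transiently transfected HepG2 cells expressing cis-regulated reporter transcription units were exposed to chemical for 24 h in a 24-well format. Reporter transcript abundance was determined by fluorescence capillary electrophoresis.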

[14] = ATG_MRE_CIS: Attagene CIS-FACTORIAL HepG2 Assay for human Metal Responsive Element (MRE) (AID 2282954); settings: HepG2 MRE cis-reporter transcription, Attagene multiplex; actives raise or lower the signal
How it was run: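 Transient MRTU transfection of HepG2 (FuGene 6); 24 h dosing; total RNA → oligo(dT) RT, PCR, 6-FAM primer extension, HpaI cut, CE. Bidirectional fit vs DMSO.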

[15] = ATG_PBREM_CIS: Attagene CIS-FACTORIAL HepG2 Assay for human Phenobarbital-responsive Enhancer Module (PBREM) (AID 2282955); settings: HepG2 PBREM cis-reporter, Attagene multiplexed transcription; actives raise or lower the signal
How it was run: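 Measures endogenous factor action on a phenobarbital-responsive enhancer module. HepG2 transiently carrying cis reporters, 24 h treatment, mRNA read-out by RT-PCR plus capillary electrophoresis.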

[16] = molecular target: Hepatocyte nuclear factor 3-beta (Homo sapiens) (UniProt Q9Y261); experiment: ATG_FoxA2_CIS: Attagene CIS-FACTORIAL HepG2 Assay for human Forkhead box A2 (FOXA2) (AID 2282942); settings: HepG2 cis-reporter transcription factor activity, 24 h; actives raise or lower the signal
Hepatocyte nuclear factor 3-beta (Homo sapiens), sequence (Q9Y261 whole entry, looked up): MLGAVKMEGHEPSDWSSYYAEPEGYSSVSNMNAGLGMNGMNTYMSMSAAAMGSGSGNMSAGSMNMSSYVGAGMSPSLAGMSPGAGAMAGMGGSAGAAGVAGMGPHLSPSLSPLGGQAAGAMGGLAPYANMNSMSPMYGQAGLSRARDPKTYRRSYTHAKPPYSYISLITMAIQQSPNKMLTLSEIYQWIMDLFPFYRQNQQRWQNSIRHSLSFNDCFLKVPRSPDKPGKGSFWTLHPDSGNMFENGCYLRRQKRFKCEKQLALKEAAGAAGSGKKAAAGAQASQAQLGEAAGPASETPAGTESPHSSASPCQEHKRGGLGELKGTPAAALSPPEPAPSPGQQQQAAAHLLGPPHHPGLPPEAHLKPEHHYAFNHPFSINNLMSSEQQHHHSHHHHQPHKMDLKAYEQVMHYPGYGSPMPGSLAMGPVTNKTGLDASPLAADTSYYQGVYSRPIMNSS
How it was run: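 24 h dosing of HepG2 bearing cis-reporter constructs; mRNA readout by RT-PCR/CE fluorescence; bidirectional fit, DMSO baseline.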

[17] = ATG_GRE_CIS: Attagene CIS-FACTORIAL HepG2 Assay for human Glucocorticoid Response Elements (GRE) (AID 2282947); settings: HepG2 GRE cis-reporter, Attagene multiplex mRNA; actives raise or lower the signal
How it was run: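 Transient MRTU transfection of human HepG2 liver cells; cis-regulated reporters report endogenous factors. 24 h dosing → RNA isolation → RT-PCR → 6-FAM primer extension → HpaI cut → CE fragment analysis. Bidirectional fit, DMSO negative control.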

[18] = molecular target: Heat shock factor protein 1 (Homo sapiens) (UniProt Q00613); experiment: ATG_HSE_CIS: Attagene CIS-FACTORIAL HepG2 Assay for human Heat Shock Transcription Factor 1 (HSE) (AID 2282953); settings: HepG2 HSE cis-reporter, Attagene RNA transcription; actives raise or lower the signal
Heat shock factor protein 1 (Homo sapiens), sequence (Q00613 whole entry, looked up): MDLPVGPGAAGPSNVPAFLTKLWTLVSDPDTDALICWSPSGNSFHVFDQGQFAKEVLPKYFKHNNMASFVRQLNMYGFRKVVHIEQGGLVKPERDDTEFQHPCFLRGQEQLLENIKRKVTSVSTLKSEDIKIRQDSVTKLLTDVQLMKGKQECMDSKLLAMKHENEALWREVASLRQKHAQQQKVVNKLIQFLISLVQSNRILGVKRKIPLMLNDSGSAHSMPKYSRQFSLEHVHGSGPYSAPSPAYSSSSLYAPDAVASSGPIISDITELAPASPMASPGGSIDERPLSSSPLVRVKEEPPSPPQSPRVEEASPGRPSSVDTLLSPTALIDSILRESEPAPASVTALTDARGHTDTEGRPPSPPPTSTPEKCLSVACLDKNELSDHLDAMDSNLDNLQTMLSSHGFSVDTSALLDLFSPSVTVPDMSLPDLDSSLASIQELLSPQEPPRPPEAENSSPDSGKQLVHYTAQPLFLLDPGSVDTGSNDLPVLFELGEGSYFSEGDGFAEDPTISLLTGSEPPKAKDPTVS
How it was run: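 Using HepG2 with transfected cis-driven reporter constructs, compound effects on endogenous factor activity are scored as reporter mRNA change at 24 h. Detection: RT-PCR, HpaI digestion, capillary electrophoresis; bidirectional fitting to DMSO.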

[19] = molecular target: Bile acid receptor (Homo sapiens) (UniProt Q96RI1); experiment: ATG_IR1_CIS: Attagene CIS-FACTORIAL HepG2 Assay for human Nuclear Receptor Subfamily 1 Group H Member 4 (NR1H4), IR1 submotif (AID 2282946); settings: IR1 reporter transcription, actives raise or lower the signal
Bile acid receptor (Homo sapiens), sequence (Q96RI1 whole entry, looked up, the tested form may be a part): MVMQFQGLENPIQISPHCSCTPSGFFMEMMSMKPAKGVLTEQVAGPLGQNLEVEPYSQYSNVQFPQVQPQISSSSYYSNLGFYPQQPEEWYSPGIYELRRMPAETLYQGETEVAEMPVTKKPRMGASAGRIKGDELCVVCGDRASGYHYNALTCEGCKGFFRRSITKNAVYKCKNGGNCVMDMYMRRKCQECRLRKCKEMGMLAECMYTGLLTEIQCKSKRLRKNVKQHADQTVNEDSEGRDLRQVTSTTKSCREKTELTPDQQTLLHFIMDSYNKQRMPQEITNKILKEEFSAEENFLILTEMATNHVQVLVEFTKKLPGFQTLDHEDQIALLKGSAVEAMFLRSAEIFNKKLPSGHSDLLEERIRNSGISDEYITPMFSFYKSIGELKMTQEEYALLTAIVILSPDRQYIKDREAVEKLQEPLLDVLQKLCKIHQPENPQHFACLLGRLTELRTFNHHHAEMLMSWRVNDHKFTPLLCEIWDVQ
How it was run: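 Cells (human HepG2) carry transiently transfected cis-promoter reporter transcription units. Compounds are incubated 24 h, total RNA is reverse-transcribed and amplified, and labelled fragments are resolved by capillary electrophoresis. Curves use DMSO as baseline.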

COC(=O)c1c(C)cc(O)c(C)c1O
outcome [1]: inactive | outcome [2]: inactive | outcome [3]: inactive | outcome [4]: inactive | outcome [5]: inactive | outcome [6]: inactive | outcome [7]: inactive | outcome [8]: inactive | outcome [9]: inactive | outcome [10]: inactive | outcome [11]: inactive | outcome [12]: inactive | outcome [13]: inactive | outcome [14]: inactive | outcome [15]: inactive

CC(C)c1ccc(C=O)cc1
outcome [1]: inactive | outcome [2]: inactive | outcome [3]: inactive | outcome [4]: inactive | outcome [5]: inactive | outcome [16]: inactive | outcome [6]: inactive | outcome [7]: inactive | outcome [8]: inactive | outcome [17]: inactive | outcome [9]: inactive | outcome [10]: inactive | outcome [11]: inactive | outcome [12]: inactive | outcome [13]: inactive | outcome [18]: inactive | outcome [14]: inactive | outcome [15]: inactive

COC=O
outcome [1]: inactive | outcome [2]: inactive | outcome [3]: inactive | outcome [4]: inactive | outcome [5]: inactive | outcome [6]: inactive | outcome [7]: inactive | outcome [8]: inactive | outcome [10]: inactive | outcome [11]: inactive | outcome [12]: inactive | outcome [13]: inactive | outcome [18]: inactive | outcome [14]: inactive | outcome [15]: inactive

CCOc1ccc(N)c([N+](=O)[O-])c1
outcome [1]: inactive | outcome [2]: inactive | outcome [3]: inactive | outcome [4]: inactive | outcome [5]: inactive | outcome [6]: inactive | outcome [7]: inactive | outcome [8]: inactive | outcome [9]: inactive | outcome [10]: inactive | outcome [11]: inactive | outcome [12]: inactive | outcome [13]: inactive | outcome [18]: inactive | outcome [14]: inactive | outcome [15]: inactive

CO[Si](OC)(OC)c1ccccc1
outcome [1]: inactive | outcome [2]: inactive | outcome [3]: inactive | outcome [4]: inactive | outcome [5]: inactive | outcome [16]: inactive | outcome [6]: inactive | outcome [7]: inactive | outcome [8]: inactive | outcome [17]: inactive | outcome [9]: inactive | outcome [10]: inactive | outcome [11]: inactive | outcome [12]: inactive | outcome [13]: inactive | outcome [18]: inactive | outcome [14]: inactive | outcome [15]: inactive

CO[Si](CCC1CCC2OC2C1)(OC)OC (stereo not given)
outcome [1]: inactive | outcome [2]: inactive | outcome [3]: inactive | outcome [4]: inactive | outcome [5]: inactive | outcome [16]: inactive | outcome [6]: inactive | outcome [7]: inactive | outcome [8]: inactive | outcome [19]: inactive | outcome [17]: inactive | outcome [9]: inactive | outcome [10]: inactive | outcome [11]: inactive | outcome [12]: inactive | outcome [13]: inactive | outcome [18]: inactive | outcome [14]: inactive | outcome [15]: inactive

O=c1cc(-c2ccccc2)oc2ccccc12
outcome [1]: inactive | outcome [2]: inactive | outcome [3]: inactive | outcome [4]: inactive | outcome [5]: inactive | outcome [16]: inactive | outcome [6]: inactive | outcome [7]: inactive | outcome [8]: inactive | outcome [17]: inactive | AC50 [9]: 127 µM (active) | outcome [10]: inactive | outcome [11]: inactive | outcome [12]: inactive | outcome [13]: inactive | AC50 [18]: 178 µM (active) | AC50 [14]: 124 µM (active) | AC50 [15]: 99.5 µM (active)

CC(CC=O)c1ccccc1 (stereo not given)
outcome [1]: inactive | outcome [2]: inactive | outcome [3]: inactive | AC50 [4]: 112 µM (active) | outcome [5]: inactive | outcome [16]: inactive | outcome [6]: inactive | outcome [7]: inactive | outcome [8]: inactive | AC50 [9]: 56.1 µM (active) | outcome [10]: inactive | outcome [12]: inactive | outcome [13]: inactive | outcome [18]: inactive | AC50 [14]: 104 µM (active) | outcome [15]: inactive
